Results published in ChEMBL document CHEMBL3988442, “University of Dundee, Small-Polar-MMV Screening Library” (2021).
For some assays here: Potency and affinity values are given separately.

Experiments:
Design in all cases: scale not given: direction of the effect not stated beside the values
[1] = target: Protein translocase subunit SecA (Escherichia coli (strain K12)) (UniProt P10408); assay: Assay to Identify E. coli SecA ATPase Inhibitors; format: functional; details: 30 µM
[2] = target: T1, Ubiquitin-activating enzyme e1, putative (Leishmania donovani (strain BPK282A1)) (UniProt E9BSI1); assay: Leishmania donovani Ubiquitin Activating Enzyme (LdE1); format: functional; details: 30 µM
T1 sequence (whole entry): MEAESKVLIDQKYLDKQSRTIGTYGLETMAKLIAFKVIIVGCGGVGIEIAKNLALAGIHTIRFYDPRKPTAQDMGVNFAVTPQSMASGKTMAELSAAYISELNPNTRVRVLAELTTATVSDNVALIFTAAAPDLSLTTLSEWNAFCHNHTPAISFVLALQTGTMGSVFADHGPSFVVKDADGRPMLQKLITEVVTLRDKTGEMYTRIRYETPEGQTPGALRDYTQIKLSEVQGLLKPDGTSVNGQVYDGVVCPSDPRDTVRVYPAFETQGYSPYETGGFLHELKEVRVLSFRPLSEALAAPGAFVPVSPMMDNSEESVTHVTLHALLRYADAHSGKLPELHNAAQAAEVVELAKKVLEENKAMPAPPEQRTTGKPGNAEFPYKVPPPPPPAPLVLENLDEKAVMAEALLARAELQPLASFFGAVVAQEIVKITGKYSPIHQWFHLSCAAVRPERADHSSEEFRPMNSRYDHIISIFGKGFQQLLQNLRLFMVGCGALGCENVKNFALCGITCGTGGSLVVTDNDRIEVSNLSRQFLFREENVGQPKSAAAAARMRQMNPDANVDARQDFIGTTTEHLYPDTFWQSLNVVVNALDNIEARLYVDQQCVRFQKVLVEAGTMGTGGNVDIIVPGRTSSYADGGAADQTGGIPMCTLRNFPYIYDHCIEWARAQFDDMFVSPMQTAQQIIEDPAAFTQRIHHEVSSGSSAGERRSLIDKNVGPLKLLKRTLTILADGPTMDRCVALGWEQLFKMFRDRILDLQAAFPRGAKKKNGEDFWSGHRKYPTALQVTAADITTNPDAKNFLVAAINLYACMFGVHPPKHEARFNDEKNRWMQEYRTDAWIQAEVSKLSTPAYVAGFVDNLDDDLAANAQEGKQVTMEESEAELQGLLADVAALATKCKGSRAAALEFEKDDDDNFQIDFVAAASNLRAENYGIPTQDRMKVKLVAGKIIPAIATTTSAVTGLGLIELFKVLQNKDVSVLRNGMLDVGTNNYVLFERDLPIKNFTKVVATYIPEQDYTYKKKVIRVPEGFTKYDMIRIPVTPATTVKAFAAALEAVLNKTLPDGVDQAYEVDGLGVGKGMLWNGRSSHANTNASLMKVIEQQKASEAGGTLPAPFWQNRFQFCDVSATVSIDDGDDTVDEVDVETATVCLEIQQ

[3] = target: AMP-activated protein kinase, AMPK (Homo sapiens) (UniProt P54646+O43741+P54619+Q9UGJ0+Q9Y478+Q13131+Q9UGI9); assay: AMP-dependent Kinase enzyme assay. An in vitro enzyme assay that detects ADP turnover that is directly proportional to AMPK activity. This uses naive AMPK that is activated during the assay with MK-8722; format: functional; details: 30 µM
[4] = target: Sialic acid-binding Ig-like lectin 9 (Homo sapiens) (UniProt Q9Y336); assay: Hs-Siglec9 ALPHAscreen SOP 20170721; details: 10 µM
Trypanosoma cruzi = assay: Trypanosoma cruzi phosphomannomutase and mannose-1-phosphate guanylyltransferase assay; format: functional; details: 10 µM
[5] = target: T2, Arginase-2, mitochondrial (Homo sapiens) (UniProt P78540); assay: in vitro enzyme assay to detect the production of urea directly proportional to the activity of Arginase II; format: functional; details: 33.3 µM; note: in the data most compounds retested in dose-response had high values
T2 sequence (whole entry): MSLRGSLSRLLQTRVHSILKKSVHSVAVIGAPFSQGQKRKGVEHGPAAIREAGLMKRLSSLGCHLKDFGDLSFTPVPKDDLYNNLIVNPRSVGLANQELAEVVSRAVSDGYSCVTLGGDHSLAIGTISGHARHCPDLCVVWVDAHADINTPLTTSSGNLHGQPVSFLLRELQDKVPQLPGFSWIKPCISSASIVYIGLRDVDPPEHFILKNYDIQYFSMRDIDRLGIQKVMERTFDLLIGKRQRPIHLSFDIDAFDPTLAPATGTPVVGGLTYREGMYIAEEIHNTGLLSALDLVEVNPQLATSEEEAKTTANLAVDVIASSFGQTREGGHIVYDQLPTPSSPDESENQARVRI

[6] = target: T3, Proteasome subunit beta (Trypanosoma cruzi) (UniProt O96673); assay: Trypanosoma cruzi proteasome chymotrypsin-like activity (TcProtChymo) assay.; note: in the data most compounds retested in dose-response had high values; format: functional; details: 9.37 µM
T3 sequence (whole entry): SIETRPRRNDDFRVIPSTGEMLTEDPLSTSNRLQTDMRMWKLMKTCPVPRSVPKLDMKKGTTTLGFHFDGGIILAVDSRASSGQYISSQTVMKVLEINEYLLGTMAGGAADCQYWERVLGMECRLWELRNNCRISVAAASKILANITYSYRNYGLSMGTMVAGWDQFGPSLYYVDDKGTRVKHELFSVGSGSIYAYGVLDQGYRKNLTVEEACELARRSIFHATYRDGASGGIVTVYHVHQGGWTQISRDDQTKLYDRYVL

Homo sapiens = organism: Homo sapiens; assay: To identify inhibition of the IFN signalling (Jak-Stat) pathway via expression of an eGFP reporter gene under the control of an IFN-stimulated response element (ISRE) containing MxA promoter.; format: functional; details: 30 µM
[7] = target: T4, Tyrosyl-tRNA synthetase, putative (Trypanosoma cruzi (strain CL Brener)) (UniProt Q4DSP6); assay: Trypanosoma cruzi tyrosyl tRNA synthetase (TcYRS) _High Tyrosine SOP; format: functional; details: 30 µM; note: in the data most compounds retested in dose-response had high values
T4 sequence (whole entry): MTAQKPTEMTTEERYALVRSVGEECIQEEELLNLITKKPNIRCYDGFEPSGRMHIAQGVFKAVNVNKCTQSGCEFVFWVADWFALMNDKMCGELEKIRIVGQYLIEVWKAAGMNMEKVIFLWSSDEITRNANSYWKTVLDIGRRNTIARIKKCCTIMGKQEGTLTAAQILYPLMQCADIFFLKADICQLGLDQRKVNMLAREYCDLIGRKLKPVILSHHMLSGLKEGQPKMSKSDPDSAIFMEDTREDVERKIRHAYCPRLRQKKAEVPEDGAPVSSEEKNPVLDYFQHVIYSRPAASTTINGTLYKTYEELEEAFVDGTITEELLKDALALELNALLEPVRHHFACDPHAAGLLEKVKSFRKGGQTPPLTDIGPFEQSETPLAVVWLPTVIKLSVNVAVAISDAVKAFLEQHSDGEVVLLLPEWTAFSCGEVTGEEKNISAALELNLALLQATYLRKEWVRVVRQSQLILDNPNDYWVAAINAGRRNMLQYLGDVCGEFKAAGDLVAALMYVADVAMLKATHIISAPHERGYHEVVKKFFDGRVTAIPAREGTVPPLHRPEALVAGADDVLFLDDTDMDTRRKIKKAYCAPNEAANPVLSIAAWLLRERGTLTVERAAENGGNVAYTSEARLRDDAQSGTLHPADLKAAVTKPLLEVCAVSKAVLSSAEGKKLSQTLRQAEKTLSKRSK

[8] = target: T4, Tyrosyl-tRNA synthetase, putative (Trypanosoma cruzi (strain CL Brener)); assay: Trypanosoma cruzi tyrosyl tRNA synthetase (TcYRS) SOP; format: functional; details: 30 µM
[9] = target: Chromo domain-containing protein 1 (Saccharomyces cerevisiae (strain ATCC 204508 / S288c) (Baker's yeast)) (UniProt P32657); assay: ScCHD-1 Enzyme Inhibition Assay; format: functional; details: 30 µM; note: in the data most compounds retested in dose-response had high values
Chromo domain-containing protein 1 (Saccharomyces cerevisiae (strain ATCC 204508 / S288c) (Baker's yeast)), sequence (P32657 whole entry, the tested form may be a part): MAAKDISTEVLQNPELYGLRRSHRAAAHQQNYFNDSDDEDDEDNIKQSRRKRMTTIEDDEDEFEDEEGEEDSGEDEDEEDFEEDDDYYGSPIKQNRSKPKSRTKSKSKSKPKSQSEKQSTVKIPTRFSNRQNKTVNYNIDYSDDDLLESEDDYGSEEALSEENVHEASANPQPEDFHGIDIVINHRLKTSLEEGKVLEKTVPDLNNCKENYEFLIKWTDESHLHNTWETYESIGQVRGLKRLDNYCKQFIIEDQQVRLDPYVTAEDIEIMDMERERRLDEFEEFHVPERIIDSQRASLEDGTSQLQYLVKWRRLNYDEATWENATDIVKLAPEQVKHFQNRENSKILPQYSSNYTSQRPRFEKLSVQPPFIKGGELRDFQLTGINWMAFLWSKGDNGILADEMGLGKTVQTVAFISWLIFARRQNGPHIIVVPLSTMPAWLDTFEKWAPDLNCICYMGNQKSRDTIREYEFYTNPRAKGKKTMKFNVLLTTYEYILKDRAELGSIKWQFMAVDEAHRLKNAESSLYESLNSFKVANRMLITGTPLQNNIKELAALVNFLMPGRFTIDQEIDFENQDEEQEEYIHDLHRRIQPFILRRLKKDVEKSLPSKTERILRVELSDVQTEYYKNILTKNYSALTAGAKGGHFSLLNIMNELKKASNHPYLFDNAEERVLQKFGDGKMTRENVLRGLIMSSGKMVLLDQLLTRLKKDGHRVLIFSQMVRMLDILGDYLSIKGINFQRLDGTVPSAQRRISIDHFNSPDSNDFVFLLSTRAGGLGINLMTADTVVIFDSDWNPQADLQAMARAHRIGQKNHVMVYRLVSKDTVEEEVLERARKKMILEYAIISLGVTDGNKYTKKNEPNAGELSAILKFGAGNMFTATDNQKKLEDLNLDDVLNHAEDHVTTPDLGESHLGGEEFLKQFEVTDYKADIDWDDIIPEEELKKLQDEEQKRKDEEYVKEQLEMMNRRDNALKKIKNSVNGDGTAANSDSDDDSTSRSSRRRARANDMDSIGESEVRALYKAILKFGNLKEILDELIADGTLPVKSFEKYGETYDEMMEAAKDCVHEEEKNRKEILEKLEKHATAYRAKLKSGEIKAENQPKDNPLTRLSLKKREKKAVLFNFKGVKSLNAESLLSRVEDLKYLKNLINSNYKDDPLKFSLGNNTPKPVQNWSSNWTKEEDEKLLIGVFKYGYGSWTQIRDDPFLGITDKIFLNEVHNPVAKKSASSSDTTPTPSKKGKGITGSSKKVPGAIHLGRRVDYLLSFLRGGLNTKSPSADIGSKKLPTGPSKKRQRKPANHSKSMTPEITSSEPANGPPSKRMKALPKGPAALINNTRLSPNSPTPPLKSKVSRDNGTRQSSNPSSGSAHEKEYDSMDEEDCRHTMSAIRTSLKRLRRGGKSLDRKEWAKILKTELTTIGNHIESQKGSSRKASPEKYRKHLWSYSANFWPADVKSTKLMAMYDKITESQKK

Protein translocase subunit SecA (Escherichia coli (strain K12)), sequence (P10408 whole entry): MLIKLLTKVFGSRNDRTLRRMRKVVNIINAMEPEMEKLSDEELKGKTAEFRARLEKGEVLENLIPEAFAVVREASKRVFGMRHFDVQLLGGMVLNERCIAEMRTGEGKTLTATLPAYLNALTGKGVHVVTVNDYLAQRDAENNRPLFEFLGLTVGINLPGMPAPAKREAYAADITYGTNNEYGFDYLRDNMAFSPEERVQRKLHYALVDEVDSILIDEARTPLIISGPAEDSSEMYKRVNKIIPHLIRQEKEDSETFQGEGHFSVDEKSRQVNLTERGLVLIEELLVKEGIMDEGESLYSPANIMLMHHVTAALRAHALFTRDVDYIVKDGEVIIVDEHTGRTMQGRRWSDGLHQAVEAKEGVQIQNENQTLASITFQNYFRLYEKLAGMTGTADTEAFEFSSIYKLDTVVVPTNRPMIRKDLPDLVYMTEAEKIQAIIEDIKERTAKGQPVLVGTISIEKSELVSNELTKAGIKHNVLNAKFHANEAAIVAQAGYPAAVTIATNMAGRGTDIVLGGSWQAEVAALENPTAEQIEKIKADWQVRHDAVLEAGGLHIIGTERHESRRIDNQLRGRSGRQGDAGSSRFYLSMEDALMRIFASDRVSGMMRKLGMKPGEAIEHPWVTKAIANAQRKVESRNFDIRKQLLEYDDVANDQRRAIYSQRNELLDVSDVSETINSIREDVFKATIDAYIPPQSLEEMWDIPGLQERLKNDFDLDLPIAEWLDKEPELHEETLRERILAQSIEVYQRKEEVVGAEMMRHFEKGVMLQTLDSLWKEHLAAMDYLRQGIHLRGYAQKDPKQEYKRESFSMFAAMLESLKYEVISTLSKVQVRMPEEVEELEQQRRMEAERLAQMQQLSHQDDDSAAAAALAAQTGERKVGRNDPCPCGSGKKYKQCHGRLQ
Sialic acid-binding Ig-like lectin 9 (Homo sapiens), sequence (Q9Y336 whole entry): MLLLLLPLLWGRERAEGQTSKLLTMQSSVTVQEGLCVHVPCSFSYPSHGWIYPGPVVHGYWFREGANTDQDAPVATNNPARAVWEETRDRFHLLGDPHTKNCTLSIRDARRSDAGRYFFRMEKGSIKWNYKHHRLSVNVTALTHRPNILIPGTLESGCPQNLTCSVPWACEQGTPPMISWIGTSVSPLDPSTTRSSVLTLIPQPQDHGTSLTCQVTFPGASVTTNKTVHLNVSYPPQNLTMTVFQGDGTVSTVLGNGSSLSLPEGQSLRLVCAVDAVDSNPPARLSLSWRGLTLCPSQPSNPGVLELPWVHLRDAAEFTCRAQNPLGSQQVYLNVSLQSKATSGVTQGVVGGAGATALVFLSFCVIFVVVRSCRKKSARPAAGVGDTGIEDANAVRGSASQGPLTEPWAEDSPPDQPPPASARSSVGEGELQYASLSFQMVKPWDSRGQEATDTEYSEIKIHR

Structure (SMILES) | Percent Effect [1] | Percent Effect [2] | Percent Effect [3] | Percent Effect [4] | Percent Effect (Trypanosoma cruzi) | Percent Effect [5] | Percent Effect [6] | Percent Effect (Homo sapiens) | Percent Effect [7] | Percent Effect [8] | Percent Effect [9]
Cc1ccc(S(=O)(=O)Nc2ccc(=O)n(C)c2)cc1 | -2.01% | 20.2% | -48.5% | -4.13% | 2.55% | 4.18% | 17.1% | 36% | 6.4% | 13.9% | -4.02%
O=C(Nc1ccc(F)cc1F)Nc1c[nH]c(=O)[nH]c1=O | 0.161% | 10.4% | 5.76% | -2.96% | -5.03% | 0.645% | 6.09% | 8.21% | -1.06% | 3.85% | -9.44%
CC(=O)N1CCn2cc(CNC(=O)c3cccn3C)nc2C1 | -2.25% | 13.3% | 8.17% | -3.72% | -5.32% | 0.233% | 2.2% | 5.97% | 3.19% | 14.1% | -2.9%
COc1nn(C)cc1C(=O)N1CCC(c2nnc(C3CC3)o2)CC1 | -2.78% | 10.4% | 4.71% | 4.31% | -0.888% | 9.68% | 11.5% | 16.4% | 8.47% | 11.5% | -10.2%
O=C(c1cc(COc2ccc3c(c2)OCO3)[nH]n1)N1CCCC1 | -4.35% | -5.48% | 4.54% | 2.19% | -5.56% | 4.39% | 21.7% | 14.2% | 3.12% | 6.17% | -1.77%
CCC(O)CNC(=O)c1coc(COc2ccc3sc(C)nc3c2)n1 (configuration not stated) | -6.39% | -2.74% | -4.19% | -4.04% | -0.392% | -2.73% | 0.71% | 50% | -1.07% | 0% | 2.81%
Cc1cccc(-c2[nH]ncc2CNCC2CCN(CC(C)O)CC2)c1 (configuration not stated) | -3.75% | 8.11% | -18.5% | 11.6% | 1.42% | 0.401% | 3.96% | 3.31% | 5.42% | 18.5% | -8.81%
O=C(NC[C@H]1OC[C@@H]2CCN(C(=O)c3ccco3)C[C@@H]21)C1CC1 | -4.23% | 2.7% | 1.41% | -2.71% | -3.81% | 5.21% | 10.6% | -3.1% | 2.15% | 11.1% | -4.6%
CCSCCC(=O)Nc1ncn(CC(=O)NCc2ccccc2)n1 | -4.92% | 16% | -4.62% | 16.7% | 8.86% | 3.65% | 25.1% | 5.59% | 12.6% | 28.4% | -2.42%
COc1ccnc(N2CCN(C(=O)CCc3nccs3)CC2)n1 | 0.0461% | 8.11% | -3.33% | 0.0327% | -1.54% | -2.38% | 12.1% | 14.1% | 2.65% | 7.32% | -3.79%
Cc1nonc1C(=O)N1CCCC(c2ncncc2-c2ccncc2)C1 (configuration not stated) | -5.71% | 8% | 11.1% | 2.77% | -0.591% | 0.699% | 3.08% | -1.27% | 5.32% | 8.97% | -4.88%
O=C(NCC1CC1)[C@H]1C[C@H]2OCC[C@H]2N(CCc2ccccc2)C1 | -3.05% | 2.7% | 0.431% | -3.87% | -5.96% | -1.59% | 16.4% | 0.915% | 2.16% | 5.13% | -1.91%
Cn1cc(C2CCCN2C(=O)CCCOCc2ccccc2)cn1 (configuration not stated) | -4.26% | 10.1% | -1.48% | -1.07% | 4.25% | -1.9% | 7.62% | 2.8% | 0.493% | 3.8% | -7.66%
COc1cccc(S(=O)(=O)NC2CNC(=O)C2)c1 (configuration not stated) | -6% | 2.74% | 3.51% | 9.97% | 6.66% | -1.36% | 2.31% | -0.016% | 4.3% | 12.5% | -5.21%
Cc1ccccc1Oc1ncccc1CNS(C)(=O)=O | -5.18% | 15.6% | -0.858% | 12.6% | 8.16% | -8.28% | 1.33% | 0.0503% | 5.38% | 11.1% | -7.62%
Cc1ccn(-c2ccccc2NCc2ncc[nH]2)n1 | -7.12% | 8.22% | -9.03% | -1.61% | 0.783% | 3.18% | 9.41% | -4.65% | 4.3% | 10% | -3.33%
COc1cccc(CN2CCC(c3nccn3C(C)C)CC2)c1 | -3.84% | 15.6% | 0.593% | 14.9% | 4.23% | -5.52% | 11.5% | -3.74% | 7.53% | 21% | -7.09%
CCN(CC)c1ccc(C(=O)NCc2cccnc2-n2cncn2)cn1 | -0.491% | 8.11% | -12.6% | 48.7% | 1.86% | 18.6% | 8.84% | 19.1% | 2.15% | 11.1% | -5.91%
O=C(CC1CCCC1)N1CCCC1c1nc(O)cc(-c2ccccn2)n1 (configuration not stated) | -6.13% | 20.3% | 1.3% | 16.7% | -0.395% | -4.41% | 13.9% | 1.89% | 6.45% | 19.5% | -15.4%
COC(=O)CNC(=O)CSCc1nc(O)c2cc(C(C)C)sc2n1 | 0.0478% | -6.67% | 10.7% | 2.72% | -2.95% | -9.68% | 7.58% | -3.98% | -3.17% | 5.13% | -1.35%
CCc1cc(=O)[nH]c2nnc(SCC(=O)OC)n12 | 0.274% | 16.4% | -5.37% | -14.2% | 3.72% | 18.2% | 15.6% | -0.951% | 6.45% | 17.5% | -6.44%
Cc1csc(N2CCCN(C(=O)C(C)n3ccnc3)CC2)n1 (configuration not stated) | -4.19% | 8.11% | 5.77% | 0.506% | 6.78% | -2.77% | -0.718% | 10.8% | 5.94% | 15.8% | 1.79%
